# TDP1 inh: inhibitors of human tyrosyl-DNA phosphodiesterase TDP1. AID 485290. recombinant TDP1, AlphaScreen DNA substrate cleavage. hit rate 0.28% among 350,000. Potency, µM (series often up to 130 µM), inactives show at the highest dose activity change, negative = inhibition, hits mostly inhibitors; also: potency is read from the fitted curve at half-maximal effect; % is scaled to controls: 0 for no effect and ±100 for the full control effect; nearly all actives have a fitted effect of over 40% in size
# Target sequence (Q9NUW8 whole entry, looked up): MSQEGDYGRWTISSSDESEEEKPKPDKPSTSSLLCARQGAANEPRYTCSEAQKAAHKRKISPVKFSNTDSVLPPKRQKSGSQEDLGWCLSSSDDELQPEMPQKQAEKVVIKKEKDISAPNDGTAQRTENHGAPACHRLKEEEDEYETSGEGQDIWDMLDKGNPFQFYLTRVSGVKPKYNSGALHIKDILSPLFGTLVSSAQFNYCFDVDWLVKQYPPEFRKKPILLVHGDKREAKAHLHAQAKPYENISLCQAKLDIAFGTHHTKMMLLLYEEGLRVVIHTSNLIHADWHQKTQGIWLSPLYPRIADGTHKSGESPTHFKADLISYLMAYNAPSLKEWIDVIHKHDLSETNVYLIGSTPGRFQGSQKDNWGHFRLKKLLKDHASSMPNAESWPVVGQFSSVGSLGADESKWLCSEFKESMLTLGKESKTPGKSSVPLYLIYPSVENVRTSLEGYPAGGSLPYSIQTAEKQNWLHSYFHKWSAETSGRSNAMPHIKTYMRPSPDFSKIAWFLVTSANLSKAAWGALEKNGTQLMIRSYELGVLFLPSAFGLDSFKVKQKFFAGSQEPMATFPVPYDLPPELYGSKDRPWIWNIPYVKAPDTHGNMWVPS
#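 Recombinant E. coli-expressed Tdp1 (1 nM) preincubated with compound 15 min at RT, then 5'-biotin/3'-phosphotyrosine-FITC DNA substrate (15 nM) added for 5 min. AlphaScreen beads (10 ug/ml) added, 10 min RT; tyrosine-FITC cleavage read as signal loss.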
# TGFb inhibitor: TGF-b pathway inhibition; Potency, µM (titrated, usually from 46.1 µM), inactives show at the top dose activity, negative = inhibition, most hits filed as inhibitors; HepG2 CAGA-GFP TGF-b/SMAD3 reporter, GFP fluorescence, 18 h; TGF-beta stimulated, 500 pg/mL final; hit rate 1.2% among 410,000; AID 588855; also: potency is read from the fitted curve at half-maximal effect; % is scaled to controls: 0 for no effect and ±100 for the full control effect; nearly all actives have a fitted effect of over 65% in size
#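 Read-out: total well GFP (ex488/em500-530) summed from mean per-cell fluorescence. Cells: HEPG2 CAGA-GFP, 1% FBS DMEM, 18 h at 37 degrees C with 500 pg/mL final TGF-beta. Unstimulated wells served as the full-inhibition control; stimulated DMSO wells = 0%.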
# HepG2 viability: HepG2 cytotoxicity, counter-screen for TGF-b inhibitors; hit rate 0.76% among 410,000; AID 588856; Potency, µM (series often up to 46.1 µM), inactives show top-dose activity change, negative = cytotoxicity, most hits filed as cytotoxic; HepG2 CAGA-GFP viability, ATP luminescence, 18 h; also: potency is read from the fitted curve at half-maximal effect
#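 HepG2 CAGA-GFP cells (1000/well, DMEM with 1% FBS) received compound, then TGF-beta at 500 pg/mL final, and were incubated 18 hours at 37 degrees C. Viability was read by CellTiter-Glo luminescence. Media-only wells were set as complete cell-killing and DMSO as no toxicity.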
# DT40 TDP1 CPT: growth inhibition of DT40 Tdp1-/-;hTDP1 cells with camptothecin (screen for TDP1 inhibitors); chicken DT40 Tdp1-/-;hTDP1 cells + 20 nM CPT, ATP luminescence, 48 h; Potency, µM (top dose mostly 46.2 µM), without a hit: at the top dose activity change, negative = growth inhibition, hits mostly inhibitors; hit rate 12% among 420,000; AID 686979; also: potency is read from the fitted curve at half-maximal effect; % is scaled to controls: 0 for no effect and ±100 for the full control effect; nearly all actives have a fitted effect of over 55% in size
#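 Cell growth measured by CellTiter-Glo luminescence after a minimum 48 h, 37 C compound exposure with 20 nM CPT in Tdp1-knockout DT40 cells stably expressing hTDP1, seeded 400/well; qHTS titration format.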
# IL-1B inflam inh: blocks inflammasome-driven IL-1 beta release; THP-1 LPS/ATP IL-1B secretion, AlphaLISA, 16 h; hits give low values; activity change, % at 57.5 µM; hit rate 4.7% among 360,000; AID 743279; in the data active = activity change below about -50%; inconclusive = mostly about -30% to -49%; also: % is scaled to controls: 0 for no effect and ±100 for the full control effect
#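 Secreted IL-1B measured by AlphaLISA bead assay after 16 h compound exposure of THP-1 cells; compounds (final up to 57.5 uM) added 1 h before LPS (250 ng/mL) and ATP (1.25 mM) stimulation; lower signal means less secretion.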
# DT40 TDP1 no CPT: qHTS for Inhibitors of human tyrosyl-DNA phosphodiesterase 1 (TDP1): qHTS in cells in absence of CPT. DT40 Tdp1-/- hTDP1 cells, no CPT, ATP luminescence, 48 h. Potency, µM (titrated, usually from 46.2 µM), for inactives: top-dose activity change, negative = growth inhibition, actives largely listed as inhibitors. hit rate 15% among 420,000. AID 686978, 2013; also: potency is read from the fitted curve at half-maximal effect; % is scaled to controls: 0 for no effect and ±100 for the full control effect; nearly all actives have a fitted effect of over 55% in size
#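 Luminescent ATP content (CellTiter-Glo) served as the growth readout. Knockout chicken DT40 cells expressing human TDP1 were exposed to compounds without camptothecin for a minimum 48 hr at 37 °C.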
# Numbers without * were called inactive; ? = inconclusive; nt = no result given; [ ] = another dose, or the depositor's remark. Only some compounds are listed: those with a hit (about 19% of all), similar ones and a draw of the others. Unless noted, calls follow the shape of the dose curve; as a rule, active = well fitted curve in the direction sought with a large enough effect; inconclusive = small, poorly fitted or top-dose-only effect, or another doubt; inactive = no such curve, though single readings can be large; an effect the other way counts as inactive or inconclusive.
SMILES,TDP1 inh,TGFb inhibitor,HepG2 viability,DT40 TDP1 CPT,IL-1B inflam inh,DT40 TDP1 no CPT
COc1cc(/C=C/c2nc3ccccc3s2)cc(OC)c1O,-2.3%,2.0%,-15.2%,-1.5%,-10.8,-17.7%
Cc1cc2oc(C(=O)N(Cc3ccc(N(C)C)cc3)CC3CCCO3)c(C)c2cc1Cl (centres undefined),4.7%,2.5%,-1.6%,?,nt,18.4µM*
COc1ccc(NC(=O)CCS(=O)(=O)c2ccc(OC)cc2)cc1,8.2%,-19.8%,-0.5%,-26.9%,-4.0,?
Cc1ccc(OCC(=O)NNC(=S)NC(=O)c2cccs2)c(C)c1,2.9%,0.0%,0.3%,16.4µM*,67.7,16.4µM*
c1ccc(CNc2ccnc(-c3ccoc3)n2)cc1,10.9%[56.1 µM],nt,nt,-0.6%,nt,-22.2%
CCSc1nc(NCCN(C)C)c2c3c(sc2n1)COC(C)(CC)C3 (centres undefined),3.5%,14.8%,23.9%,20.6µM*,?,?
S=C(Nc1ccc(Cl)cc1)Nc1cccc2cnccc12,0.0%,-0.6%,34.3%,?,?,23.1µM*
O=C(COC(=O)c1ccc(OC(F)F)cc1)Nc1cccc(S(=O)(=O)NC2=NCCC2)c1,0.7%,2.4%,4.9%,-15.0%,15.5,3.3%
NC(=O)CSc1nc2c(c(=O)n1-c1ccccc1)C1(CCCCC1)Cc1ccccc1-2,5.4%,-20.7%,-2.3%,?,-53.2*,?
CCc1ccc(N(C(C)=O)c2nc(CCl)cs2)cc1,6.7%,-7.7%,-1.7%,-10.1%,-22.8,10.3µM*
Cc1scc(C(=O)NNC(=S)NC(C)c2ccccc2)c1C (centres undefined),-2.6%,?,-7.1%,16.4µM*,-6.5,20.6µM*
CCN(CC(=O)NCc1ccc(F)cc1)C(=O)c1ccc(C)o1,0.1%,-3.2%,-5.3%,1.6%,13.9,-0.2%
Cc1ccc(CCNC(=O)CCn2nc(-c3ccc(Cl)cc3)ccc2=O)cc1,5.2%,-14.0%,-28.1%,?,nt,23.1µM*
COc1ccc(-c2nc(S(=O)(=O)c3ccccc3)c(N3CCCC3)o2)cc1,nt,-8.7%,3.3%,-0.7%,5.3,-4.7%
CCOC(=O)[C@]12CCC=C1N(Cc1ccc(Cl)cc1Cl)C(=O)[C@H](CC(=O)NCC13CC4CC(CC(C4)C1)C3)C2,nt,nt,nt,?,-10.2,20.6µM*
CC(=O)Nc1ccc(NC(=O)c2oc3cc(C)c(C)cc3c2C)cc1,-4.1%,2.1%,3.4%,-10.1%,-50.5*,-16.0%
COc1ccc(NC(=O)N(C)C[C@H]2OCCCC[C@@H](C)Oc3ccc(N(C)C)cc3C(=O)N([C@H](C)CO)C[C@@H]2C)cc1,nt,1.3%,4.0%,-26.6%,12.8,?
CCOc1ccccc1CNC(=O)C1CCN(c2nc3ccccc3nc2C(F)(F)F)CC1,7.9%,?,-12.0%,?,nt,?
CCOc1ccc(C(=O)NN2CCOCC2)cc1,1.3%,-2.2%,3.1%,-2.4%,2.2,31.5%
COc1ccc(C(=O)Nc2ccccc2C(=O)NCc2cccnc2)cc1OC,5.5%,-11.8%,-15.4%,3.1%,-3.0,-8.7%
COCCn1cnc2c(c1=O)c1nc3ccccc3nc1n2/N=C/c1cccc(OC)c1,nt,0.0%,-42.0%,13µM*,-0.3,11.6µM*
CCc1cccc(C)c1NC(=O)CO/N=C(\C)c1cc2ccccc2o1,1.1%,-10.9%,-29.0%,18.4µM*,-2.1,23.1µM*
O=C(CCS(=O)(=O)c1ccc(Br)cc1)NCc1cccs1,22.4µM*,24.5%,13.0%,-17.9%,9.5,-2.2%
O=C(CSc1nc2ccccc2c(=O)[nH]1)c1ccccc1,2.4%,-32.8%,-16.4%,20.6µM*,2.9,29.1µM*
CN(C(=O)c1cccc(NC(=O)Cc2cccc([N+](=O)[O-])c2)c1)C1CCCC1,4.9%,?,-14.3%,18.4µM*,nt,?
SMILES,TDP1 inh,TGFb inhibitor,HepG2 viability,DT40 TDP1 CPT,IL-1B inflam inh,DT40 TDP1 no CPT
Cc1ccccc1-c1cc2nc(-c3ccc([N+](=O)[O-])cc3)cc(=O)n2[nH]1,7.7%,0.6%,-3.9%,-22.3%,17.3,-15.2%
COc1cc2c(cc1OC)C(C)N(C(=O)C(NC(=O)c1ccccc1)C(C)C)CC2 (centres undefined),nt,-7.3%,-10.2%,?,39.2,?
COc1ccc(-c2ccc(N3C(c4ccsc4)=Cc4ccc(F)cc4C3c3c[nH]c4ccccc34)cc2)cc1 (centres undefined),nt,nt,nt,?,31.8,18.4µM*
COc1cc2c(C(=O)N(C)c3ccc(F)cc3)cn(C)c(=O)c2cc1OC,nt,-2.9%,-23.5%,-12.1%,12.0,-15.6%
COc1cccc(CNC(=O)C(Cc2ccccc2)n2cccc2)c1 (centres undefined),8.0%,-12.6%,-4.3%,?,?,?
CC(=O)c1c(C)oc2c(Cl)cc(NS(=O)(=O)c3cc(C)c(C)cc3C)cc12,nt,-1.4%,-1.3%,-22.0%,nt,?
Cc1ccc(CCNC(=O)C2CCN(S(=O)(=O)c3ccc4c(c3)NC(=O)CO4)CC2)cc1,1.7%,-10.1%,-19.6%,?,19.0,?
COC(=O)c1ccc(C2C(C#N)=C(N)Oc3cc(O)ccc32)cc1 (centres undefined),6.8%,29.6%,-6.5%,-8.5%,-0.5,-14.5%
COc1ccc(N2CCN(C(=O)c3ccc4c(c3)CC(c3ccccc3)OC4=O)CC2)cc1 (centres undefined),4.3%,-6.3%,-9.9%,?,-11.0,20.6µM*
COc1ccc(CNC(=O)CCc2c(C)nc3c(c2C)c(=O)n(C)c(=O)n3C)cc1,5.8%,17.3%,-13.1%,-4.3%,nt,-12.1%
